Our source for the composite z-score and z-score values is PubChem BioAssay.

The source made the active and inactive calls. Unless noted, the rule behind the calls is not given here.

Assay [1] concerns XIP peptide (Xip251-270) binding. Put plainly: small-molecule binders of XIP peptide, primary screen, biochemical, small-molecule microarray, fluorescence 635/667 nm, 0.1 µg/mL protein (AID 1182). Conditions: fluorescent protein binding, 635 nm, higher = more signal, called active from +8 up or from −8 down.
Another assay has as its system XIP peptide (Xip251-270). Put plainly: small-molecule binders of XIP peptide, primary screen, biochemical, small-molecule microarray, fluorescence 635/667 nm, 0.5 µg/mL protein (AID 1183). As to conditions: small-molecule microarray binding, fluorescence 635 nm; higher = more signal.
The nature of assay [2]: Plasmodium falciparum growth inhibition, primary screen, strain 3D7, DAPI fluorescence, 100 nL (AID 1184).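 Note: parasites grown inside human red blood cells in medium with human serum.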 As to conditions: P. falciparum 3D7 growth, 3 d, higher = more signal.
Assay [3] deals with Homeobox protein Hox-A13 (Mus musculus) (UniProt Q62424). In words: inhibitors of HoxA13-DNA binding, primary screen, biochemical, fluorescence polarization, labeled oligonucleotide (AID 1185). Conditions: 15 min, higher = more signal, called active from +8 up or from −8 down. (Fluorescence polarisation rises when a labelled molecule tumbles more slowly, as on binding a larger partner.)
Chain of Homeobox protein Hox-A13 (Mus musculus) (Q62424 whole entry, looked up): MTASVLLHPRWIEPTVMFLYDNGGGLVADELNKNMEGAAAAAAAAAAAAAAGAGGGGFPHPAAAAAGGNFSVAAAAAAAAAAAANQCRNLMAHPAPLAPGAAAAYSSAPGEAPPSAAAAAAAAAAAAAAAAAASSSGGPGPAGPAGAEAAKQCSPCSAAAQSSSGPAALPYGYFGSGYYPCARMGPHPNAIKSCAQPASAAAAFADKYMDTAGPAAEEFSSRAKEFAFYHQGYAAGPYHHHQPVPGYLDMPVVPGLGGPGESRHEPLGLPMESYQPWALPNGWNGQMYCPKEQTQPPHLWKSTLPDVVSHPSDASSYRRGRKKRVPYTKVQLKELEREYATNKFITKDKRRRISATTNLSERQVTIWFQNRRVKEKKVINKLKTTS

Assay [4] is described as follows: inhibitors of hydroxyurea-induced Chk1 phosphorylation, primary screen, imaging, HeLa, phospho-Chk1 antibody, percent positive cells (AID 1186). Conditions: hydroxyurea-induced phospho-Chk1 immunofluorescence imaging, higher = more signal.
Assay [5] in a line: inhibitors of hydroxyurea-induced Chk1 phosphorylation, primary screen, imaging, HeLa, phospho-Chk1 nuclear intensity (AID 1187). As to conditions: hydroxyurea-induced phospho-Chk1 immunofluorescence imaging, higher = more signal.

On to `CCOC(=O)C1=CC[C@@H](c2ccccc2Cl)N(S(=O)(=O)c2ccc(C)cc2)C1`, for which the composite z-score was 0.792 (inactive) in assay [1] and 0.488 in the assay on XIP peptide (Xip251-270). Besides, the z-score is -2.06 in assay [2], -2.78 (inactive) in assay [3], -1.55 (inactive) in assay [4] and -1.77 (inactive) in assay [5].

On to `O=C1O[C@@H](c2ccccc2)[C@@H](c2ccccc2)N2[C@@H](c3ccccc3OCCO)[C@]3(C(=O)Nc4ccc(C#CC5(O)CCCCCC5)cc43)[C@@H](C(=O)Nc3nc4ccccc4s3)[C@H]12`, for which the composite z-score was 0.0985 (inactive) in assay [1] and 0.626 in the assay with XIP peptide (Xip251-270). For the same compound, the z-score is -2.16 in assay [2], 2.1 (inactive) in assay [3], 0.329 (inactive) in assay [4] and 0.288 (inactive) in assay [5].

As to `COc1ccc(C#Cc2ccc3c(c2)[C@]2(C(=O)N3)[C@H](C(=O)NC[C@H](O)c3ccccc3)[C@H]3C(=O)O[C@H](c4ccccc4)[C@H](c4ccccc4)N3[C@@H]2c2ccc(OCCO)cc2)cc1`, the values for the composite z-score (in assay [1]; in the assay with XIP peptide (Xip251-270)) were -0.0969 (inactive) and 0.715, respectively. Also, the z-score is -1.06 in assay [2], -0.878 (inactive) in assay [3], 0.63 (inactive) in assay [4] and 0.886 (inactive) in assay [5].

`CC(C)NC(=O)[C@@H]1c2ccccc2C(=O)N(Cc2ccccc2Cl)[C@H]1c1ccc(CO)cc1`: the composite z-score in assay [1] was 0.989 (inactive); in the assay on XIP peptide (Xip251-270), 0.719. For the same compound, the z-score is -0.842 in assay [2], -3.24 (inactive) in assay [3], 0.323 (inactive) in assay [4] and 0.667 (inactive) in assay [5].

For `COC(=O)c1ccc(OC)c(/C=C\CC(OC(C)=O)c2ccccc2)c1` (configuration not stated), the composite z-score in assay [1] was 0.322 (inactive); with XIP peptide (Xip251-270), 0.501. In addition, the z-score was 0.0859 in assay [2], -2.35 (inactive) in assay [3], 0.237 (inactive) in assay [4] and 0.328 (inactive) in assay [5].

Regarding `CC(=O)NCCCC[C@@H]1NC(=O)[C@@H]2C[C@H](C(=O)NCCCCCCNC(=O)CS)[C@H](c3ccc(O)cc3)N2C1=O`, the results for the composite z-score (in assay [1]; in the assay with XIP peptide (Xip251-270)) were 0.757 (inactive) and 0.596, respectively. Besides, the z-score was 0.648 in assay [2], -5.16 (inactive) in assay [3], 0.34 (inactive) in assay [4] and 0.0918 (inactive) in assay [5].

On to `[N-]=[N+]=NCc1ccccc1C[C@]1(C(=O)O)N=C(c2ccc(OCCCO)cc2)O[C@H]1c1ccccc1CN=[N+]=[N-]`, for which the composite z-score in assay [1] was 0.218 (inactive); in the assay on XIP peptide (Xip251-270) it was 0.746. Also, the z-score in assay [2] was -0.507; in assay [3] it was -4.69 (inactive); in assay [4], -0.0136 (inactive); in assay [5], 0.306 (inactive).

For the compound `CC(C)(C)OC(=O)CC[C@]1(C(=O)N2CCCCC2)N=C(c2ccc(OCCCO)cc2)O[C@H]1c1ccccc1N=[N+]=[N-]`, the composite z-score in assay [1] was 0.282 (inactive); in the assay with XIP peptide (Xip251-270), 0.71. In addition, the z-score in assay [2] was -1.75; in assay [3], -2.92 (inactive); in assay [4], -0.0036 (inactive); in assay [5], 0.212 (inactive).

As to `CCCNC(=O)[C@@H]1c2ccccc2C(=O)N(Cc2ccccc2)[C@H]1c1ccc(CO)cc1`, the composite z-score is 0.838 (inactive) in assay [1] and 0.312 with XIP peptide (Xip251-270). Further, the z-score in assay [2] was -1.62; in assay [3], -2.71 (inactive); in assay [4], 0.0089 (inactive); in assay [5] it was -0.142 (inactive).

With `O=C(O)[C@H]1C[C@H]2C(=O)NCC(=O)N2[C@H]1c1ccc(O)cc1`, the values for the composite z-score (in assay [1]; with XIP peptide (Xip251-270)) were 0.267 (inactive) and -0.212, respectively. The z-score in assay [2] is 0.137; in assay [3], -0.43 (inactive); in assay [4] it was 0.0056 (inactive); in assay [5], 0.0301 (inactive).

`Cc1ccc(S[C@]2(C(=O)NC3CC3)CC(=O)N(Cc3ccccc3)[C@@H]2c2ccc(CO)cc2)cc1`: the composite z-score in assay [1] was 0.795 (inactive); with XIP peptide (Xip251-270) it was 0.327. Also, the z-score in assay [2] was -0.308; in assay [3], -2.47 (inactive); in assay [4], 0.0616 (inactive); in assay [5] it was 0.0892 (inactive).

`O=C1C2C=CC(C(O)c3ccc(F)cc3)N(Nc3ccccc3)C2C(=O)N1c1ccccc1` (configuration not stated): the figures for the composite z-score (in assay [1]; in the assay with XIP peptide (Xip251-270)) were 0.669 (inactive) and -0.168, respectively. Also, the z-score in assay [2] was 0.191; in assay [3] it was -4.12 (inactive); in assay [4], -0.125 (inactive); in assay [5], -0.391 (inactive).

As to `COc1ccc([Si](C)(C)[C@@H]2[C@@H](CC(=O)N(CCO)Cc3ccccc3)O[C@]3(C(=O)N(C)c4ccccc43)[C@H]2C)cc1`, the composite z-score is 1.74 (inactive) in assay [1] and 0.626 with XIP peptide (Xip251-270). The z-score in assay [2] is -1.55; in assay [3], -6.65 (inactive); in assay [4], -0.36 (inactive); in assay [5], -1.47 (inactive).

In the case of `Cc1ccc(F)cc1S(=O)(=O)N[C@@H]1CCN(Cc2ccc(-c3ccccc3)cc2)C1`, the composite z-score in assay [1] was 0.765 (inactive); with XIP peptide (Xip251-270), 0.479. In addition, the z-score in assay [2] is -1.89; in assay [3], -4.9 (inactive); in assay [4] it was -0.23 (inactive); in assay [5] it was -0.0784 (inactive).

As for `C=CCNC(=O)[C@@H]1[C@H]2C(=O)O[C@H](c3ccccc3)[C@H](c3ccccc3)N2[C@H](c2ccc(O)cc2)[C@@]12C(=O)N(C(=O)OCCOC)c1ccccc12`, the composite z-score was 2.55 (inactive) in assay [1] and 0.525 with XIP peptide (Xip251-270). In addition, the z-score in assay [2] was -2.07; in assay [3], -2.07 (inactive); in assay [4], 0.209 (inactive); in assay [5] it was 0.354 (inactive).

Regarding `C=C(COC)/C(=C/C[C@H](OC(=O)c1ccncc1)c1cccc(OCCO)c1)c1cc(C(=O)OC)ccc1OC`, the composite z-score is 1.46 (inactive) in assay [1] and 0.153 in the assay with XIP peptide (Xip251-270). For the same compound, the z-score in assay [2] was -2.96; in assay [3], -4.05 (inactive); in assay [4] it was -0.681 (inactive); in assay [5], -0.764 (inactive).

On to `CC(C)(C)OC(=O)CC[C@@]1(C(=O)O)N=C(c2ccc(OCCCO)cc2)O[C@@H]1c1ccccc1N=[N+]=[N-]`, for which the results for the composite z-score (in assay [1]; in the assay with XIP peptide (Xip251-270)) were 1.37 (inactive) and -0.333, respectively. In addition, the z-score is 0.603 in assay [2], -5.2 (inactive) in assay [3], -0.157 (inactive) in assay [4] and -0.51 (inactive) in assay [5].
